FLuc counter = qHTS profiling assay for firefly luciferase inhibitor/activator using purifed enzyme and Km concentrations of substrates (counterscreen for miR-21 project); AID 588342, 2011; Potency, µM (series often up to 57.5 µM), for the others: at the top dose activity change, negative = inhibition, most hits filed as inhibitors; purified FLuc, Km substrates, luminescence inhibition; 360,000 compounds, 6.9% hits;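 further: plate controls were vehicle for no effect and reference inhibitor for full effect; nearly all actives have a fitted effect of over 55% in size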
Target sequence (P08659 whole entry, looked up): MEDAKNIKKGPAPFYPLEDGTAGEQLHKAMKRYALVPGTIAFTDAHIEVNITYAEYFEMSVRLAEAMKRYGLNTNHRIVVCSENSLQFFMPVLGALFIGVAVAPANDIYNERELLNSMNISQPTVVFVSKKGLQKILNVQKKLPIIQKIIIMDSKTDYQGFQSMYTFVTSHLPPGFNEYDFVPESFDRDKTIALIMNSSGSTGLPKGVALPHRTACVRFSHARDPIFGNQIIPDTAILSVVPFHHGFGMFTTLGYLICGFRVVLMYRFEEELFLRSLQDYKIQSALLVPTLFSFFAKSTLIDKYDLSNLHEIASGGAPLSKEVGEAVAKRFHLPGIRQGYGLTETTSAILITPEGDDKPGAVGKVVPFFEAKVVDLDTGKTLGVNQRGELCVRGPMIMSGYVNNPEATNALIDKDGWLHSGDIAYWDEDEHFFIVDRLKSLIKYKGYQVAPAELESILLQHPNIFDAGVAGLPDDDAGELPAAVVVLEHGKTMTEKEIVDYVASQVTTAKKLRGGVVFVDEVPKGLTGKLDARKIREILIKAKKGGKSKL
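Purified P. pyralis luciferase, 10 nM final, with Km-level 10 uM D-luciferin and 10 uM ATP in 50 mM Tris acetate pH 7.5, 10 mM Mg acetate, 0.01% Tween-20, 0.05% BSA; 6-point qHTS titration about 60 µM downward; luminescence read.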
NPC1 promoter act = qHTS Assay for NPC1 Promoter Activators. Potency, µM (doses to about 9.22 µM), without a hit: at the top dose activation, actives largely listed as activators. 320,000 compounds, 2.4% hits. Huh7 NPC1 promoter luciferase reporter, 24 h; further: % of control where 0% means no effect; nearly all actives have a fitted effect of over 60% in size
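Luminescence read-out of NPC1 promoter-driven luciferase in stably transfected Huh7 cells; compounds delivered in DMSO and left 24 h at 37C, 5% CO2, qHTS titration format.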
KinaseGlo FLuc = Counterscreen for Luciferase (Kinase-Glo TM) Inhibition; Luciferin 4-monooxygenase (Photuris pensylvanica), Q27757; AID 1379, 2008; Potency, µM (highest dose often 38.3 µM), without a hit: top-dose activity change, negative = inhibition, usual class: inhibitors; 200,000 compounds, 0.28% hits; Kinase-Glo luciferase, ATP luminescence, 8 min; further: on the % scale 0 is the no-effect control and ±100 the full control effect; nearly all actives have a fitted effect of over 60% in size
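Inhibition of Kinase-Glo luciferase light generation was assessed at 10 uM ATP in pH 7.2 imidazole buffer, with luminescence measured after eight minutes at ambient temperature.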
SMN2 splice up = qHTS Assay for Enhancers of SMN2 Splice Variant Expression; HEK293 SMN2-luciferase splicing reporter, luminescence, 30-36 h; 210,000 compounds, 2.8% hits; Potency, µM (doses to about 46.1 µM), inactives show at the top dose activity change, positive = activation, hits mostly activators; AID 1458, 2008; further: % of control where 0% means no effect; nearly all actives have a fitted effect of over 55% in size
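qHTS luciferase splicing reporter: luminescence rises when SMN2 exon 7 is included in transfected HEK293 cells. Compound exposure lasted 30-36 h at 37C, with 4.5 mM final sodium butyrate as control, followed by a ONE-Glo read.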
ELG1 genotox = qHTS screen for small molecules that induce genotoxicity in human embryonic kidney (HEK293T) cells expressing luciferase-tagged ELG1. 330,000 compounds, 1.3% hits. HEK293T ELG1-luciferase reporter, luminescence, 16 h. Potency, µM (series often up to 46 µM), inactives show top-dose activity change, positive = activation, most hits filed as activators; further: % of control where 0% means no effect; nearly all actives have a fitted effect of over 60% in size
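16 hr compound incubation (37 °C, 5% CO2) of HEK293T cells carrying luciferase-tagged ELG1; luciferase then measured by ONE-Glo luminescence after 30 min at RT.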
Rab9 promoter act = qHTS Assay for Rab9 Promoter Activators; 320,000 compounds, 2.8% hits; Potency, µM (top dose mostly 9.22 µM), inactives show at the top dose activation, negative = inhibition, most hits filed as activators; Huh7 Rab9 promoter-luciferase reporter, luminescence, 24 h; AID 485297, 2010; further: % of control where 0% means no effect; nearly all actives have a fitted effect of over 60% in size
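Steps: seed 1500 Huh7 Rab9-luc cells per well, rest 2 h at 37 °C; add compound in DMSO; incubate 24 h; add luciferase reagent, 10 min ambient; read luminescence.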
The depositor's hits bear a star. Hits are enriched below; roughly 7.5% of the tested compounds scored in any of these assays. The call rests on the fitted dose curve; in most records, active means well fitted curve in the direction sought with a large enough effect; inconclusive means small, poorly fitted or top-dose-only effect, or another doubt; inactive means no such curve, though single readings can be large; an effect the other way counts as inactive or inconclusive. Potency means the concentration at half of the fitted maximal effect.

For CN(CC(=O)NCCc1ccccc1)Cc1ccco1 the results were FLuc counter inconclusive, NPC1 promoter act inconclusive, ELG1 genotox 21µM* and Rab9 promoter act 26%.
Screening CCC(Oc1ccccc1C)C(=O)N1CCCN(C)CC1 (stereo not given) returned FLuc counter 5%, NPC1 promoter act 3%, ELG1 genotox -1% and Rab9 promoter act -3%.
CCOC(=O)C(C)Oc1ccc(NC(=O)C(Cl)Cl)cc1 (stereo not given) was read as FLuc counter -2%, NPC1 promoter act 2%, ELG1 genotox 3% and Rab9 promoter act -8%.
Screening CC1CCC/C(=N/Nc2nc3ccccc3s2)C1 (stereo not given) returned FLuc counter 0.85µM*, NPC1 promoter act 22%, KinaseGlo FLuc -12%, SMN2 splice up 11µM*, ELG1 genotox inconclusive and Rab9 promoter act 3.5µM*.
For CCC(=O)Nc1ccc2c(c1)ncn2-c1ccc(C)cc1 the results were FLuc counter 8.5µM*, NPC1 promoter act 2.2µM*, KinaseGlo FLuc 1%, SMN2 splice up 8.9µM*, ELG1 genotox inconclusive and Rab9 promoter act 2.5µM*.
For CC1CCc2sc(C(=O)N/N=C/c3ccc(O)cc3)cc2C1 (stereo not given) the results were FLuc counter 2.1µM*, NPC1 promoter act 0%, ELG1 genotox 15% and Rab9 promoter act -1%.
`COc1ccc2[nH]c(CN3CCC(CO)(CCOc4ccccc4)CC3)c(C)c2c1` gave FLuc counter 0%, NPC1 promoter act -3%, KinaseGlo FLuc 0%, ELG1 genotox 9% and Rab9 promoter act -7%.
`CCOc1ccc(/C=C/C(=O)CCC(=O)O)cc1` gave FLuc counter 1.1µM*, NPC1 promoter act inconclusive, KinaseGlo FLuc -2%, ELG1 genotox inconclusive and Rab9 promoter act 0.71µM*.
`CC1=NN(C(=O)c2ccccc2F)C(O)(c2ccc(Cl)cc2)C1` (stereo not given) gave FLuc counter 0%, NPC1 promoter act -5%, ELG1 genotox 0% and Rab9 promoter act 4%.
For COc1ccc(-c2nc3sc(CCNC(=O)C(=O)Nc4ccc(C)c(F)c4)c(C)n3n2)cc1 the results were FLuc counter -6%.
Screening CN(C)/C=C/C(=O)c1cnc(-c2ccccc2)s1 returned FLuc counter 11µM*, NPC1 promoter act 2µM*, KinaseGlo FLuc -5%, SMN2 splice up 11µM*, ELG1 genotox inconclusive and Rab9 promoter act 1.4µM*.
Cc1onc(-c2c(F)cccc2Cl)c1C(=O)NCc1ccc(F)cc1 was read as FLuc counter 3%, NPC1 promoter act -2%, ELG1 genotox -2% and Rab9 promoter act -1%.
Screening CCOC(=O)C1CCCN(C(=O)c2cn(C)c3ccc(S(=O)(=O)N4CCCC4)cc3c2=O)C1 (stereo not given) returned FLuc counter -1%, NPC1 promoter act 0%, KinaseGlo FLuc 2%, SMN2 splice up 11µM*, ELG1 genotox 2% and Rab9 promoter act -8%.
`CCOc1ccc(CNC(=O)C2CCCN(c3nn4cc(-c5ccc(F)cc5)nc4s3)C2)cc1` (stereo not given) gave FLuc counter -17%.
Cc1ccc(/C=C/C(=O)c2nc3ccccc3[nH]2)cc1 was read as FLuc counter 0.76µM*, NPC1 promoter act 0%, KinaseGlo FLuc -22%, SMN2 splice up inconclusive, ELG1 genotox 1% and Rab9 promoter act 11%.
COc1ccc(-c2cc(C(=O)NCc3ccccc3)c3c(-c4ccccc4)[nH]nc3n2)cc1 was read as FLuc counter -7%.
Screening O=C(/C=C/c1ccc(N2CCC(c3ccccc3)=N2)cc1)c1ccccc1 returned FLuc counter 15µM*, NPC1 promoter act 20%, KinaseGlo FLuc -2%, SMN2 splice up -10%, ELG1 genotox -2% and Rab9 promoter act 20%.
O=C(/C=C/c1ccc(-c2ccccc2)o1)c1ccccc1 was read as FLuc counter 6.7µM*, NPC1 promoter act inconclusive, KinaseGlo FLuc -18%, ELG1 genotox inconclusive and Rab9 promoter act 26%.
COC(=O)c1ccc(NC(=O)NC(C)c2c(-n3cccc3)sc(C)c2C)cc1 (stereo not given) was read as FLuc counter -2% and SMN2 splice up -2%.
For O=C(Cc1n[nH]c(=O)c2ccccc12)OCC(=O)c1ccc(OC(F)F)cc1OC(F)F the results were FLuc counter -6%, NPC1 promoter act 7%, ELG1 genotox -2% and Rab9 promoter act -3%.
`C/C(NC(=O)c1ccccc1)=C1/C(=O)CC2C1C2(C)C` (stereo not given) gave FLuc counter 15µM*, NPC1 promoter act 29%, KinaseGlo FLuc -9%, SMN2 splice up -4%, ELG1 genotox inconclusive and Rab9 promoter act inconclusive.
For NNC(=O)/C(=C\c1ccc(Br)cc1)NC(=O)c1cccs1 the results were FLuc counter 1%, NPC1 promoter act -6%, KinaseGlo FLuc 4%, SMN2 splice up 0%, ELG1 genotox -4% and Rab9 promoter act 0%.
Screening Cc1nc2ccc3nc(NC(=O)c4ccc5c(c4)OCCO5)sc3c2s1 returned FLuc counter inconclusive, NPC1 promoter act 13%, KinaseGlo FLuc -2%, SMN2 splice up -2%, ELG1 genotox 3% and Rab9 promoter act 19%.
COc1cccc(C(=O)Oc2ccc3ccc(O)cc3c2)c1 was read as FLuc counter 6µM*, NPC1 promoter act 0%, ELG1 genotox 1% and Rab9 promoter act 4%.
`COc1cc(Cl)c(C)cc1NC(=O)CSc1cc(-c2ccccc2)nc(C)n1` gave FLuc counter 3%.
`Cc1ccc(/C=C(\C#N)C(=O)Nc2cccc(Br)c2)o1` gave FLuc counter 2% and SMN2 splice up 1%.
For CCC1=C2CC[C@H]3C(=O)N(CC)C(=O)[C@H]3[C@H]2[C@@]2(Cc3ccccc3)C(=O)N(CC3CC3)C(=O)N2C1=O the results were KinaseGlo FLuc -2% and SMN2 splice up 1%.
